NS1 function inh = influenza NS1 inhibition | AID 2326 | hit rate 0.4% among 270,000 | Potency, µM (top dose mostly 46.1 µM), for inactives: top-dose activity, positive = more growth; calls by dose curve; further: actives are rising curves; nearly all actives have a fitted effect of over 50% in size
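Growth recovery, yeast-based: influenza A NS1 expressed in S. cerevisiae causes slow growth, and suppressors are detected by OD600. The parent strain without NS1 is used as positive control.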
Sm TGR block = blocks Schistosoma mansoni thioredoxin glutathione reductase. hit rate 3% among 360,000. purified TGR, DTNB reduction, TNB absorbance 405 nm. Potency, µM (titrated, usually from 114 µM), inactives show top-dose activity change, negative = inhibition, most hits filed as inhibitors; further: on the % scale 0 is the no-effect control and ±100 the full control effect; nearly all actives have a fitted effect of over 60% in size
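Kinetic colorimetric format: TGR-catalysed, NADPH-driven DTNB reduction monitored via TNB absorbance. Enzyme dispensed at 20 nM; compound exposure 15 min at room temperature before reaction start.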
AMA1 RON2 block = inhibitors of Plasmodium falciparum AMA1-RON2 interaction | hit rate 0.2% among 360,000 | AID 720542 | Potency, µM (highest dose often 58.2 µM), for the others: top-dose activity change, negative = inhibition, actives largely listed as inhibitors | AlphaScreen AMA1-biotinylated RON2 peptide binding;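 further: 0% = vehicle wells and -100% = peptide control; nearly all actives have a fitted effect of over 45% in size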
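AMA1 (3D7) with his tag at 25 nM final met compounds first, then biotinylated RON2 peptide at 25 nM; detection used donor plus acceptor beads, 10 µg/mL apiece, read by AlphaScreen after 30 min at room temperature.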
Pf growth 96h = P. falciparum growth inhibition at 96 hours; P. falciparum luciferase reporter growth, 96 h; AID 504834; hit rate 6.9% among 320,000; Potency, µM (highest dose often 28.7 µM), for inactives: at the highest dose activity change, negative = inhibition, usual class: inhibitors; further: on the % scale 0 is the no-effect control and ±100 the full control effect
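Readout is luminescence from an integrated firefly luciferase in P. falciparum. Red cells, 2% hematocrit and 0.05% parasitemia final, were cultured with compound through two parasite generations (96 hours) at 37 C, 5% CO2.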
Pf growth 48h = inhibits P. falciparum growth in the first generation, 48 h | P. falciparum luciferase growth in erythrocytes, 48 h | Potency, µM (top dose mostly 28.7 µM), without a hit: at the top dose activity change, negative = inhibition, hits mostly inhibitors | hit rate 5.9% among 310,000; further: on the % scale 0 is the no-effect control and ±100 the full control effect
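Cell-based growth assay: transgenic P. falciparum expressing firefly luciferase, cultured in red cells within RPMI 1640 containing 0.5% w/v Albumax, 24 mM bicarbonate and gentamycin. A drop in luciferase activity indicates inhibition.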
Active calls of the source: *; ? = inconclusive; nt = no result given; ! = a repeat was not active; [ ] = another dose, or the depositor's remark. This is a sample that favours compounds with a hit; in the whole collection about 11% have one here. Unless noted, the call rests on the fitted dose curve; in most records, active means well fitted curve in the direction sought with a large enough effect; inconclusive means small, poorly fitted or top-dose-only effect, or another doubt; inactive means no such curve, though single readings can be large; an effect the other way counts as inactive or inconclusive. Potency means the concentration at half of the fitted maximal effect.

SMILES | NS1 function inh | Sm TGR block | AMA1 RON2 block | Pf growth 96h | Pf growth 48h
CCCCn1c(N)c(N(CCOC)C(=O)c2cc(-c3ccc(C)cc3)nc3ccccc23)c(=O)[nH]c1=O | nt | -4% | 19% | 12µM* | ?
CCN(CC)S(=O)(=O)c1ccc(N2CCOCC2)c(NS(=O)(=O)c2ccc(C(C)C)cc2)c1 | 18% | -2% | 11% | 1.5µM* | 2.9µM*
C#CCOCCOCCOCCNc1nc(N2CCN(C(=O)C([C@@H](C)CC)n3cc(C(N)Cc4ccc(O)cc4)nn3)CC2)nc(N2CCN(C(=O)[C@H](CCC(=O)O)n3cc(C(N)Cc4ccc(O)cc4)nn3)CC2)n1 (stereo partly specified) | 8% | 4% | 5% | 1% | 0%
Cc1ccc(C(C)C)c(OCCCN(C)Cc2ccccc2)c1 | -29% | -14% | -21% | ? | 13µM*
O=C(C1=C[C@H](c2ccc(C(F)(F)F)cc2)C[C@H](OCCCCO)O1)N1CCN(Cc2ccccc2)CC1 | -2% | 35µM* | -9% | ? | ?
COc1cc(OC)c(-c2sc(Nc3ccccc3)n[n+]2-c2ccc(F)cc2)cc1OC | -7% | 7% | -2% | 20% | 11%
CCN(CC(=O)Nc1cc(S(=O)(=O)N2CCCCC2)ccc1C)Cc1ccccc1 | nt | 7% | -3% | 12µM* | ?
Oc1cc(Nc2cccnc2)cc2cccnc12 | nt | 1% | nt | 4.1µM* | 10µM*
Clc1ccc(-c2csc(=Nc3cccnc3)n2CCCn2ccnc2)cc1Cl | -15% | -27% | -9%[2.32 µM] | 4.7µM* | 12µM*
CC[C@H]1CN(C)C[C@@]2(C(=O)OC)Cc3c([nH]c4ccccc34)C(=O)C[C@@H]12 | nt | nt | -1% | nt | nt
C=CCN(CC=C)C(=S)NC(=O)Cc1cccc2ccccc12 | -6% | 12% | 28% | 4.1µM* | ?
Cc1ccc(C)c(N2CCN(C(=O)c3ccc(Cn4c(=S)[nH]c5ccc(N6CCOCC6)cc5c4=O)cc3)CC2)c1 | nt | -23% | 37% | 4.1µM* | 2.6µM*
Nc1cc(S(=O)(=O)C(F)(F)F)ccc1C(=O)O | 8% | 1% | 2% | 0% | 13%
CCCc1[nH]n(-c2ccc([N+](=O)[O-])cc2)c(=O)c1C=NCCCn1ccnc1 | 6% | -8%[57.1 µM] | -16% | 14% | 13µM*
CCOc1cccc(C(=O)NC(=S)Nc2cccc(NC(=O)c3ccccc3Cl)c2)c1 | 17% | -23% | 9% | ? | -4%
O=C(COC(=O)/C=C/c1cccc(Br)c1)NC1CCCCC1 | nt | 0% | -8% | 20% | 13%
Cc1ccc(NC(=O)c2cc(-c3cc(Cl)ccc3O)n[nH]2)cc1C | 4% | 8% | 59% | 1.7µM* | 1.9µM*
CCCc1cc(NCCN(C)C)n2c(nc3ccccc32)c1C#N | 6% | 3% | -1% | -24% | 0%
CCN1CCN(CCCNC(=O)c2cc3c(s2)-c2ccccc2OC3)CC1 | 0% | -2% | 18% | ? | ?
CCOC(=O)CS(=O)(=O)c1ccccc1 | -2% | ? | -11% | 2% | 2.9µM*
COc1ccc(S(=O)(=O)Nc2ccc(O)c(Sc3ncn[nH]3)c2)cc1 | -3% | -10% | 13% | -3% | -9%
COc1cccc(NC(=O)c2ccc(CN3CCN(c4ccccc4)CC3)cc2)c1 | -32% | -4% | -26% | 41% | 12µM*
COCCN(C(=O)CCl)C(C(=O)NC1CCCCC1)c1ccccc1C (stereo unspecified) | -1% | 3.5µM* | 8% | 8.3µM* | 10µM*
CC(C)c1ccccc1NC(=O)CN1C(=O)c2cccc3cccc1c23 | nt | 4% | nt | nt | nt
COC(=O)c1ccccc1NC(=S)NC(=O)c1ccccc1C | -10% | ? | 18% | 0% | 24%
SMILES | NS1 function inh | Sm TGR block | AMA1 RON2 block | Pf growth 96h | Pf growth 48h
COc1ccc(CNC[C@@H](CCCCN(C)Cc2ccc(OC)cc2)N2C[C@H](c3ccccc3)N(CCc3ccc(Cl)c(Cl)c3)C(=O)C2=O)cc1 | 6% | -21% | -6% | 2.3µM* | 1.7µM*
COc1cccc(NC(=O)Cn2nc(-c3ccncc3)ccc2=O)c1 | nt | -7% | nt | nt | nt
Cc1nnc(SCC2=C(C(=O)O)N3C(=O)C(NC(=O)c4cccc(F)c4F)C3SC2)s1 (stereo unspecified) | nt | 10µM* | 53% | 19% | -3%
Cc1ccc(C)c(S(=O)(=O)N2CCN(c3ncccn3)CC2)c1 | -6% | nt | -11% | ? | -12%
N#C/C(=C\c1c(Cl)cccc1Cl)c1nc2ccccc2[nH]1 | -88% | -5% | 21% | 8.3µM* | 8.3µM*
CN(C)NC1CCS(=O)(=O)C1 (stereo unspecified) | 9% | 1.6µM* | -8% | 8% | 16%
C=CCn1c(SCC(=O)N(C(C)CC)C2CCS(=O)(=O)C2)nc2ccccc2c1=O (stereo unspecified) | nt | 0% | -9% | 5.9µM* | ?
CC(=O)c1ccc(OCc2cc(C(=O)N3CCC[C@H]3CO)no2)cc1 | 0% | 50µM* | -4% | ? | -12%
COc1ccc(CCNC2CC(=O)N(CCc3ccccc3)C2=O)cc1 (stereo unspecified) | -10% | ? | -2% | nt | 9%
COc1ccc(N(C)C(=O)c2cc3c(s2)-c2ccccc2OC3)c(OC)c1 | -52% | 0% | -18% | ? | ?
Cc1nc(Cl)c(C(=O)NC(=O)NCc2ccccc2)c(C)c1Cl | -10% | -8% | 23% | 13µM* | 6%
Cn1nc(C(=O)Nc2ccc(Cl)c(S(=O)(=O)N3CCOCC3)c2)c2ccccc2c1=O | nt | 2% | 0% | ? | ?
O=C(c1ccc([N+](=O)[O-])o1)N(Cc1nnc(-c2ccccc2Cl)o1)C1CC1 | nt | 50µM* | 122% | ? | ?
CCOC(=O)C1CCN(Cc2nc3ccc([N+](=O)[O-])cc3c(=O)n2-c2ccc(OC)cc2OC)CC1 | 1% | 32µM* | -4% | 2% | ?
Cc1ccc(C(C(=O)NC2CCCC2)N(Cc2ccco2)C(=O)CCC(=O)Nc2cc(C)on2)cc1 (stereo unspecified) | -8%[9.22 µM] | -18% | -11% | 13µM* | ?
Nc1nonc1C(=O)NCCNC(=O)c1ccc(Cl)c(Cl)c1 | 5% | 2% | -7% | -2% | 4%
Cn1c(N/N=C/c2cccs2)nc2c1c(=O)n(Cc1ccccc1)c(=O)n2C | 17% | 2% | 36% | ? | -9%
COC(=O)C1=COC(C)C2CN3CCc4c([nH]c5cc(OC)c(OC)cc45)C3CC12 (stereo unspecified) | ? | 20µM* | -9% | 0.83µM* | ?
Cc1nc(N2CCOCC2)c(C#N)c2c1COC(C)(C)C2 | -6% | 1% | -7% | 5% | -1%
O=C(N/N=C/c1cnc(N2CCCCC2)s1)c1ccc(C(F)(F)F)cc1 | 0% | 5% | 13% | ? | 3.3µM*
C=C(C)COc1ccc(-c2ncncc2-c2ccccc2OC)c(O)c1 | 1% | 4% | 4% | ? | 13µM*
COC1=C(OC)C(=O)C(Sc2ccc3ccccc3c2)=CC1=O | nt | nt | 13µM* | nt | nt

High-throughput results from PubChem.
